Screens (PubChem BioAssay)
This excerpt belongs to a sample that is enriched for hits.
14-3-3 PPI: alters human 14-3-3 gamma binding to Raf peptide; FP, 14-3-3gamma / TMR-pS259-Raf peptide binding; inhibition, % at 40 µM; P61981; actives 0.19% (n = 160,000); in the data active means inhibition above about 30%;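 further: 0% = protein plus tracer without compound and 100% = blank with tracer alone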
Target sequence (P61981 whole entry, looked up): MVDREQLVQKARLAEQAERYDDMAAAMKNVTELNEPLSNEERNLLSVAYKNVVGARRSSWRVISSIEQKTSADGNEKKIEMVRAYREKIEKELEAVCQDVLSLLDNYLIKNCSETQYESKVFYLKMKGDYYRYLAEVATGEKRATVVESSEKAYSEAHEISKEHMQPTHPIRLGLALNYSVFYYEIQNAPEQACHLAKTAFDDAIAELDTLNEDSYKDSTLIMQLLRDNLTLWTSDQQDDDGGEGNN
Numbers without * were called inactive.

SMILES	14-3-3 PPI
Fc1ccccc1C1C=C(c2ccc(Br)s2)Nc2nc3ccccc3n21 (centres undefined)	-107
COc1cc(C(=O)Nc2ccc(Cl)c(-c3nc4cc(C)cc(C)c4o3)c2)cc(OC)c1OC	-88
CCCCCSc1nnc2c(n1)OC(c1cccc(C)n1)Nc1ccccc1-2 (centres undefined)	36*
CC1CC(=O)N(c2ccc(N(C)Cc3ccccc3)c([N+](=O)[O-])c2)C1=O (centres undefined)	-4
CN(C)c1ccc(-c2nc3cc(N=Cc4cc(Cl)ccc4O)ccc3o2)cc1	-36
COc1cccc(-c2ccc3c(N)c(C(=O)c4ccc(Cl)cc4)sc3n2)c1	-3
CCc1cccc(NC(=O)C2(S(=O)(=O)c3ccc(Cl)cc3)CC2)c1	0
Cc1c(C)c2cc(Cl)c(O)c(CN3CCN(C)CC3)c2oc1=O	1
CCOC(=O)C1=C(C)NC2=C(C(=O)C(C(=O)OCC)C(c3ccc(OC)cc3)C2)C1c1ccc(Br)cc1 (centres undefined)	5
COc1ccc(Nc2cc(C)nc3ccccc23)cc1	38*
CC(C)(C)n1cnc2cc(NCc3ccncc3)ccc21	6
CCCC[n+]1c(C=Cc2ccc(N(C)C)cc2)sc2ccc(OC)cc21	-262
COc1cc(C=C2N=C(SC)SC2=O)cc(OC)c1OC	-227
N#Cc1c(N=Cc2ccc(Cl)c([N+](=O)[O-])c2)sc2c1CCCC2	-8
COC(=O)C(C(=O)OC)c1cc(Br)c2noc3c2c1C(=O)c1ccccc1-3	-57
O=C(CCNS(=O)(=O)c1ccc(Cl)cc1)NCc1cccnc1	-3
O=C(NCCc1ccccc1)c1cccn2c(=O)c3cc(Cl)ccc3nc12	-8
CCCSc1nnc2c(n1)OC(c1ccncc1)Nc1ccccc1-2 (centres undefined)	-9
COc1ccc(-c2ccc3c(N)c(C(=O)c4ccc5c(c4)OCCO5)sc3n2)cc1	71*
Cc1nc2nc(Cc3ccccc3)[nH]n2c(=O)c1Cc1ccccc1	50*
N#CCc1ccc(NC(=O)c2ccccc2)cc1	-5
O=C(Cn1cc2c(n1)CCCC2)NCc1cccs1	-4
O=C(NCC1CCCO1)c1ccc(Cl)c([N+](=O)[O-])c1 (centres undefined)	-4
Cc1c(C(=O)N2CCCc3ccccc32)sc2ncnc(N3CCc4ccccc4C3)c12	0
COc1ccc(CN2C(=S)N(c3ccccc3)C(=O)C2CC(=O)Nc2ccccc2Cl)cc1 (centres undefined)	4
SMILES	14-3-3 PPI
Cc1nc2c(ccc3nc(NC(=O)c4ccc(S(=O)(=O)N5CCc6ccccc65)cc4)sc32)s1	-40
O=C(COc1ccc2c(c1)C(=O)CC1(CCCCC1)O2)NCc1ccccn1	-10
C=CCC1C=CCC(CC=C)N1CCO (centres undefined)	106*
O=C(c1ccc(F)cc1)c1cccnc1	66*
CC(=O)N1c2ccc(S(=O)(=O)CCC(=O)NCc3ccccc3)cc2CC1C (centres undefined)	20
Cc1cccc(Nc2cc(C(=O)NCc3ccc4c(c3)OCO4)c3ccccc3n2)c1C	-42
CN(C(=O)c1ccc2c(c1)C(=O)c1ccccc1-2)c1ccc([N+](=O)[O-])cc1	-3
Cc1cc(Br)c(O)c(C=Nc2ccc(N3CCOCC3)cc2)c1	-83
Cc1ccccc1N=Cc1ccc(C=Nc2ccccc2C)cc1	6
Cc1cc(C)cc(C(=O)Nc2c3c(nn2-c2ccc(F)cc2)CS(=O)(=O)C3)c1	-1
CCOc1ccc(-c2nc3cc(N=Cc4cc([N+](=O)[O-])ccc4O)ccc3o2)cc1	-7
COc1ccccc1-n1nnnc1SCc1ccccc1	-2
CCCC(=O)N(c1ccc2oc(C)c(C(C)=O)c2c1)S(=O)(=O)c1ccc(Br)cc1	0
CCn1cc(C(=O)NCc2ccccn2)c(=O)c2cc(S(=O)(=O)N3CCCCC3)ccc21	119*
Cc1nc2cc(C(=O)O)ccc2n1-c1ccccc1	-3
CCOC(=O)C(=O)C(C#N)c1ccccc1 (centres undefined)	-7
Nc1c(C(=O)c2ccccc2)sc2nc(-c3ccccc3)cc(C(F)(F)F)c12	60*
COc1ccc(C(=O)Oc2c(S(=O)(=O)c3ccc(C)cc3)c(C)nn2C(C)(C)C)cc1OC	-3
CCN(CC)C(=O)C[n+]1ccc(C(N)=O)cc1	-1
COc1cc(-c2n[nH]c(=S)n2-c2ccc(F)cc2)cc(OC)c1OC	4
CCCCNc1ncc2cc3ccccc3nc2c1C#N	90*
Cc1ccc(CCNC(=O)CCn2c(=S)[nH]c3ccsc3c2=O)cc1	-6
COc1ccc(S(=O)(=O)N=C2C=C(Nc3ccc(O)cc3)C(=O)c3ccccc32)cc1	14
Cc1cccc(C2Nc3ccccc3-c3nnc(SCc4ccccc4F)nc3O2)n1 (centres undefined)	22
CN(C)C(=S)Oc1ccc(C(=O)Nc2ccc(F)cc2)cc1	9
C=CCOc1cccc(C2Nc3ccccc3-c3nnc(SCC=C)nc3O2)c1 (centres undefined)	140*
